Only some compounds are listed: those with a hit (about 12% of all), similar ones and a draw of the others.
PI5P4Ka inh: PI5P4K alpha (human) kinase inhibition | P48426 | max response, % | PI5P4Kalpha enzyme, ADP-Glo luminescence, 60 min; active compounds read low | AID 652105 | 1.2% of 330,000 active; active = max response of -50% or lower; inconclusive = between -30% and -50%; inactive = -30% or higher; note: value at the top dose of about 77 µM; % is set by controls: 0 for no effect and ±100 for the full control effect
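qHTS, 1536-well: enzyme/substrate mix, compound by pin tool, 5 microM ATP final; RT 60 min; ADP-Glo reagents 1 (45 min) then 2 (30 min); luminescence.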
HP1b binding inh: HP1-beta chromodomain-methylated histone interaction inhibition; AlphaScreen HP1-beta / biotin-H3K9me3 peptide binding; Potency, µM (doses to about 114 µM), for inactives: at the top dose activity change, negative = inhibition, most hits filed as inhibitors; 0.56% of 390,000 active; P83916; note: potency is the fitted concentration of half-maximal effect; nearly all actives have a fitted effect of over 70% in size
Target sequence (P83916 whole entry, looked up): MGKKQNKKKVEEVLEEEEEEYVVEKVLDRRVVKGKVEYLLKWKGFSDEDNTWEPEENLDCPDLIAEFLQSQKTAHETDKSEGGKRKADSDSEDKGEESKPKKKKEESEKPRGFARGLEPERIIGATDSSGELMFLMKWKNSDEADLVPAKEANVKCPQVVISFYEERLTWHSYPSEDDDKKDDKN
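AlphaScreen: HP1-beta (50 nM) preformed 30 min with biotin-H3(1-18)K9me3 peptide (50 nM) in PBS pH 7.4, 0.01% Tween-20. Compound added for 30 min at RT, then streptavidin donor/nickel chelate acceptor beads (10 ug/mL) for 30 min.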
JMJD2A Tudor inh: inhibitors of human JMJD2A Tudor domain | O75164 | AlphaScreen JMJD2A-Tudor / H3K4me3 peptide binding | 4.4% of 390,000 active | Potency, µM (titrated, usually from 114 µM), for inactives: top-dose activity change, negative = inhibition, hits mostly inhibitors; note: potency is the fitted concentration of half-maximal effect; % is set by controls: 0 for no effect and ±100 for the full control effect; nearly all actives have a fitted effect of over 50% in size
PLK1 PBD inh: inhibitors of human PLK1 polo-box domain binding; P53350; Potency, µM, inactives show max response, negative = inhibition, hits mostly inhibitors; 2.8% of 360,000 active; Plk1 PBD binding of FITC phosphopeptide, fluorescence polarization; note: potency is the fitted concentration of half-maximal effect; series mostly up to about 57 µM; % is set by controls: 0 for no effect and ±100 for the full control effect; nearly all actives have a fitted effect of over 65% in size
G9a block: blocks human histone lysine methyltransferase G9a; Q96KQ7; G9a H3K9 monomethylation, AlphaScreen, 2 h; Potency, µM (top dose mostly 102 µM), inactives show at the highest dose activity, negative = inhibition, most hits filed as inhibitors; 8.8% of 350,000 active; AID 504332; note: potency is the fitted concentration of half-maximal effect; % is set by controls: 0 for no effect and ±100 for the full control effect; nearly all actives have a fitted effect of over 75% in size
Target sequence (Q96KQ7 913-1193 limits assumed): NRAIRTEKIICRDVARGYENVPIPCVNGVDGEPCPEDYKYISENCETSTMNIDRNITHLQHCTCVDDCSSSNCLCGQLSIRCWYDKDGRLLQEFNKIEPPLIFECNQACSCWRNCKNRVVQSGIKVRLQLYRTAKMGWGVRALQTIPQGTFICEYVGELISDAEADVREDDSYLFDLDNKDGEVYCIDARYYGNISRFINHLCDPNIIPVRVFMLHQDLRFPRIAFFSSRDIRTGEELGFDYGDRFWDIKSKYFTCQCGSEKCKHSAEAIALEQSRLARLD
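Signal arises when biotinylated H3K9 peptide, once monomethylated, bridges streptavidin donor and antibody-captured acceptor beads. Enzyme at 20 nM was preincubated 15 min with test compounds; peptide 500 nM and SAM 20 uM then reacted for 2 h.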
BAZ2B block: blocks human BAZ2B. AlphaScreen BAZ2B-H3K14Ac peptide displacement. Potency, µM (highest dose often 114 µM), for inactives: at the top dose activity change, negative = inhibition, most hits filed as inhibitors. 4.4% of 360,000 active. AID 504333; note: potency is the fitted concentration of half-maximal effect; % is set by controls: 0 for no effect and ±100 for the full control effect; nearly all actives have a fitted effect of over 60% in size
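BAZ2B (50 nM) with biotin-H3(5-23)K14Ac peptide (50 nM) in PBS pH 7.4, 0.01% Tween-20, preformed 30 min, then compound 30 min at room temperature; top concentration 110uM. AlphaScreen streptavidin donor/nickel chelate acceptor beads (10 ug/mL final), 20 min dark, signal read.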
An asterisk follows results filed as active; ? = inconclusive; nt = not tested or not shown; [ ] = another dose, or the depositor's remark. Unless noted, calls come from the whole dose curve; as a rule, active = well fitted curve in the direction sought with a large enough effect; inconclusive = small, poorly fitted or top-dose-only effect, or another doubt; inactive = no such curve, though single readings can be large; an effect the other way counts as inactive or inconclusive.

SMILES	PI5P4Ka inh	HP1b binding inh	JMJD2A Tudor inh	PLK1 PBD inh	G9a block	BAZ2B block
O=C(O)c1ccc(-n2c(-c3ccc(Br)cc3)n[nH]c2=S)cc1	-1	32%	7.1µM*	-2%	?	-25%
CCN1CCN(CCCN(Cc2ccco2)C(=S)Nc2ccc(C)c(Cl)c2)CC1	-1	27%	-24%	-16%	35µM*	-29%
CC(C)c1ccc(NC(=S)Nc2cccc3ccccc23)cc1	1	-14%	?	-11%	?	?
Cc1ccc2nc(SC(C)C(=O)N3CCCC3)[nH]c2c1 (stereo not drawn)	-4	14%	0%	-14%	28µM*	-7%
CC(=O)OCC(=O)Nc1ccc(SC(F)F)cc1	7	36%	1%	?	?	-2%
Nc1cccc(Nc2ncnc3ccccc23)c1	-5	20%	4%	6%	-14%[0.501 µM]	50µM*
CCC/C=C/c1ccc(CN2C(C(C)C)C(=O)N(Cc3cn(Cc4ccco4)nn3)CCS2(=O)=O)cc1 (stereo not drawn)	-13	nt	nt	6%	nt	nt
Cc1cc(OCc2cc(C(=O)N(C)C(C)c3ccccn3)no2)cc(C)c1Cl (stereo not drawn)	10	102%	16%	-4%	20%	4%[57.1 µM]
COCCNC(=O)C1(C(F)(F)F)C/C(=C\Cc2ccccc2)CCCO1 (stereo not drawn)	nt	48%	-13%	nt	nt	nt
COc1ccccc1OCCn1ccnc1	-5	?	3.5µM*	-2%	nt	?
O=C1C=C(c2ccc3cc[nH]c3c2)C[C@@H](c2ccc3c(c2)OCO3)C1	?	?	56µM*	?	-4%[0.501 µM]	50µM*
CCCC[C@H](O)c1ccccc1	nt	nt	nt	nt	-18%[12.7 µM]	nt
COc1ccc(-c2ccc(SCC(=O)NC3CCCC3)nn2)cc1OC	2	16%	-12%	-4%	-8%	-14%
COC(=O)CC1C(=O)NCCN1C(=O)c1ccc2oc(C(C)C)nc2c1 (stereo not drawn)	1	7%	?	30µM*	3%	6%
CCOC(=O)C1=C(N)OC2=C(C(=O)CC(C)(C)C2)C1c1ccoc1 (stereo not drawn)	-17	-6%	-5%[11.4 µM]	21µM*	?	-10%
O=C1CCc2cc(S(=O)(=O)NCc3ccccc3)ccc2N1	nt	nt	-11%	nt	nt	nt
Cc1cccc(C(=O)NCC(=O)OC(C(=O)Nc2cc(C(F)(F)F)ccc2Cl)c2ccccc2)c1 (stereo not drawn)	nt	nt	-21%	nt	nt	nt
O=C(O)c1ccc(O)cc1O	0	51%	-8%	-5%	2%[0.501 µM]	-6%
COCCCNC(=O)COc1cc2c(c3oc(=O)c(C)c(C)c13)CCC(C)(C)O2	7	1%	-17%	-7%	12%	-18%
O=S(=O)(Nc1ccc(O)cc1)c1cccc2cccnc12	-2	7%	?	27µM*	?	-15%
C[N+]1(Cc2ccccc2)CCC(C(=O)OCC2CCCC2)CC1 (stereo not drawn)	nt	nt	nt	nt	-32%[59 µM]	nt
COc1ccc(CNCc2c(C(=O)O)c(C)n(Cc3ccccc3C)c2C)cc1OC	nt	6%	-20%	nt	5%[59 µM]	-29%
O=C(Cc1ccc(Cl)cc1)NNC(=O)c1cnccn1	-10	9%	50µM*	30µM*	?	6%
O=C1/C(=C/c2ccco2)SC(=S)N1c1cccnc1	-105*	16µM*	8.9µM*	17µM*	nt	10µM*
CCOC(=O)C1=C(COC(=O)c2ccc3ccccc3c2O)NC(=O)NC1C (stereo not drawn)	-8	15%	-31%	-13%	?	-6%
SMILES	PI5P4Ka inh	HP1b binding inh	JMJD2A Tudor inh	PLK1 PBD inh	G9a block	BAZ2B block
C=CCC1Cc2c(cccc2[N+](=O)[O-])C(CC=C)N1 (stereo not drawn)	2	-3%	?	-8%	50µM*	?
N#Cc1nc(Cc2cccc3ccccc23)oc1NCCCN1CCOCC1	nt	-10%	-33%	-10%	50µM*	?
CSc1ncc(C(=O)Nc2cccnc2)c(C(F)(F)F)n1	8	31%	-6%	4%	0%	0%
CCOc1ccc(N(CC(=O)NCc2ccccc2Cl)S(=O)(=O)c2c(C)noc2C)cc1	12	24%	-7%	-3%	30%	-17%
CC1CCCN(S(=O)(=O)c2ccc(NC(=O)CN3CCCCC3)cc2)C1 (stereo not drawn)	-3	24%	?	-17%	45µM*	-1%
Oc1c(CN2CCCC(C(F)(F)F)C2)cc(Cl)c2ccccc12 (stereo not drawn)	1	-2%	-24%	-9%	40µM*	-29%
CNC(=O)C1CC(=O)N(CCc2ccccc2)C(=Nc2ccc(OC)cc2)S1 (stereo not drawn)	5	12%	-11%	-7%	-2%	-23%
CC[n+]1c(C)sc2cc(OC)ccc21	-15	28%	-10%	-19%	25µM*	-18%
Cn1c(C(=O)N2CCc3ccccc3C2)cc2oc3ccccc3c21	17	?	79µM*	-8%	?	?
O=C1CC(c2ccc(S(=O)(=O)N3CCCCC3)cc2)CN1 (stereo not drawn)	nt	17%	-15%	-4%	-3%[59 µM]	-7%
OC(Cc1cccc(C=NN2CCOCC2)n1)(C(F)(F)F)C(F)(F)F	2	nt	nt	0%	nt	nt
Cc1ccc(C)c(/C(O)=C2\C(=O)C(=O)N(CCCn3ccnc3)C2c2cccnc2)c1 (stereo not drawn)	6	21%	56µM*	-3%	?	79µM*
COc1ccc(CN(C)C(=O)CNC(=O)c2sc3ccccc3c2Cl)c(OC)c1OC	3	-17%	89µM*	2%	nt	nt
CC1C2CCC3C4CC=C5CC(N(C)C)CC[C@@]5(C)C4CC[C@@]32CN1C (stereo partly drawn)	nt	nt	nt	nt	11%[12.7 µM]	nt
COc1cccc(CNC(=O)Cn2nc3c(cc2=O)CCCC3)c1OC	nt	14%[57 µM]	0%	nt	14%[59 µM]	6%
COc1ccc(-c2nc(-c3ccccc3)c(-c3cc([N+](=O)[O-])ccc3C)[nH]2)cc1OC	4	?	-18%[11.4 µM]	-20%	?	45µM*
CCN(CC)CCCNc1nc(SC)nc2sc3c(c12)CCN(C)C3	nt	nt	nt	nt	?	-12%
Cn1cnc(Sc2ncnc3nc[nH]c23)c1[N+](=O)[O-]	?	?	6.3µM*	?	nt	?
Cc1ccc2nc(SCC(=O)NCc3ccccc3Cl)nc(=O)n2c1	3	35%	-9%	-2%	25%[2.33 µM]	7%
CS(=O)(=O)N1CCN(c2nc(-c3cccs3)nc3ccccc23)CC1	nt	43%	-12%	nt	nt	nt
Cc1ccnc2nc(C(=O)OCC(=O)c3ccc(NC(=O)CC(C)C)cc3)nn12	-27	-21%	?	1%	nt	nt

Source: PubChem BioAssay (National Center for Advancing Translational Sciences (NCATS))
